Screens (PubChem)
Shown are actives, neighbours in structure and some others; about 0.72% of the full set was active somewhere.
PKA-R2B activ: activates the human PKA-R2B holoenzyme complex; P22694+P31323; PKA-R2B holoenzyme dissociation, Cy5-IP20 fluorescence polarization; R2B truncated from residue 108, S112A mutant; 0% DMSO only, 100% 113 µM cGMP; activation, % at 11.4 µM; 340,000 tested, 0.079% active;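 active = activation above a cutoff set at the mean over all compounds plus 3 SD, cut at about 18% in these data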;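 note: higher means more holoenzyme dissociation and a rise in polarization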
PKA-R1A activ: activates the PKA-R1A holoenzyme complex; P00514+P68181; PKA-R1A dissociation, Cy5-IP20 fluorescence polarization; scaled: DMSO 0%, 113 µM cGMP 100%; activation, % at 11.4 µM; 340,000 tested, 0.083% active;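 active = percent activation above the mean of all tested compounds plus 3 SD, cut at about 19% in these data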;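 note: higher means more PKAc released from R1A so a rise in polarization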
Neddylation inh: inhibitors of human cullin neddylation | P61081+Q13564 | 360,000 tested, 0.58% active | AID 651699 | calls only at 25 µM | TR-FRET cullin neddylation, biochemical; in the data active = inhibition above about 36%
Target sequence (P61081 whole entry, looked up): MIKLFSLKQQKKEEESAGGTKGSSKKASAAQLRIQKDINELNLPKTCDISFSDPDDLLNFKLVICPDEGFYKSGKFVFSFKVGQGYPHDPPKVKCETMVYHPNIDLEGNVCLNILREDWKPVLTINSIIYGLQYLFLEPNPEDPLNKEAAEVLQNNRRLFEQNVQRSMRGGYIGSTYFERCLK
Target sequence (Q13564 whole entry, looked up): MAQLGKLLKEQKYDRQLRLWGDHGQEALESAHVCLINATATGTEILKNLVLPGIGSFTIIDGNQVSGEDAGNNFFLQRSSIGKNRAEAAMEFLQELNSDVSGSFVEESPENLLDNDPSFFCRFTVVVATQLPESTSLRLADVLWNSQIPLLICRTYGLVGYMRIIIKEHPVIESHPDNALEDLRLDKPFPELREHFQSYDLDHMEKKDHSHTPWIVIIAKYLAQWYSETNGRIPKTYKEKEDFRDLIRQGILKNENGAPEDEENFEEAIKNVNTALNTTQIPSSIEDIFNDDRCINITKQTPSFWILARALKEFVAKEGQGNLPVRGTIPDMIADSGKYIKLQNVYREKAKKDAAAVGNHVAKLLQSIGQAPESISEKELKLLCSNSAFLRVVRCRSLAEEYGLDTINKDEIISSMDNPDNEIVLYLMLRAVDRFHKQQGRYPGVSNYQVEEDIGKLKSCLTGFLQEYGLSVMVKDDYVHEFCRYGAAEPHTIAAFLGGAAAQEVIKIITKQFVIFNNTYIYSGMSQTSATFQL
PolyA inh: blocks polyadenylation in yeast reporter cells | S. cerevisiae SKY197-pL101 polyadenylation reporter, beta-gal luminescence; efflux-impaired pdr1/pdr3 knockout yeast; score 100 = 6 SD above DMSO | activity score, % at 12 µM | 300,000 tested, 0.02% active;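 active = lowest replicate activity score at least 50, where 100 means six control SD above control mean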;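 note: yeast exposed to compound for 9 h at 30 °C; higher score means more reporter readthrough which indicates perturbed polyadenylation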
Neddyl inh conf: confirmation of human cullin neddylation inhibitors. shares compounds with Neddylation inh. TR-FRET cullin neddylation biochemical assay. calls only at 25 µM. 1,800 tested, 13% active; in the data active = inhibition above about 40%;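 note: neddylation substrate is the cullin 1 ring ligase complex with SKP2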
* = called active by the depositor.

For O=C(Cn1[nH]c(=O)c2ccccc2c1=O)NNC(=O)c1ccccc1 the results were PKA-R2B activ -3.5, PKA-R1A activ -7.8, Neddylation inh inactive and PolyA inh 0.0.
Screening O=C(CCc1c[nH]c2ccccc12)N1CCN(c2ccc(F)cc2)CC1 returned PKA-R2B activ -6.2, PKA-R1A activ -15.6, Neddylation inh inactive and PolyA inh 7.8.
For N#C/C(=C\c1cn(CCOc2ccccc2F)c2ccccc12)C(=O)NCc1cccs1 the results were PKA-R2B activ -5.7, PKA-R1A activ -8.0, Neddylation inh inactive and PolyA inh -4.8.
`COc1cc(C2c3c(c(C)c(C)oc3=O)Oc3c(C)c(C)oc(=O)c32)ccc1OS(=O)(=O)c1ccc(C)cc1` gave PKA-R2B activ -13.1, PKA-R1A activ 4.3 and Neddylation inh inactive.
Screening Nc1nc(Br)c2c(F)cccc2c1-c1ccc(F)cc1 returned PKA-R2B activ 2.8, PKA-R1A activ 4.5, Neddylation inh active, PolyA inh -55.8 and Neddyl inh conf inactive.
CCOc1ccc2oc(C(=O)OCC(=O)N3CCCC(C)C3)c(C)c2c1 (stereo not given) was read as PKA-R2B activ 5.8, PKA-R1A activ 10.6 and Neddylation inh active.
`COC(=O)C1=C(C)NC2=C(C(=O)C(C(=O)OC)C(c3ccc(OC)cc3)C2)C1c1ccccn1` (stereo not given) gave PKA-R2B activ -3.8, PKA-R1A activ -12.8, Neddylation inh active and PolyA inh -1.1.
Screening O=c1[nH]c2ccccc2nc1/C=C/c1ccccc1 returned PKA-R2B activ -3.4, PKA-R1A activ -14.0, Neddylation inh active and PolyA inh -18.2.
`O=C(c1ccc(Br)o1)N1CCN(c2ccc(F)cc2)CC1` gave PKA-R2B activ -16.8, PKA-R1A activ -8.5, Neddylation inh inactive and PolyA inh -6.1.
Screening CSc1nc(O)c(C(c2cccc([N+](=O)[O-])c2)c2c(O)nc(SC)[nH]c2=O)c(=O)[nH]1 returned PKA-R2B activ 5.6, PKA-R1A activ 6.0, Neddylation inh inactive and PolyA inh 7.6.
For CCOC(=O)C1=C(C)NC(C)=C(C(=O)OC)C1c1cccc(Cl)c1Cl (stereo not given) the results were PKA-R2B activ -11.5, PKA-R1A activ -19.5 and PolyA inh -11.3.
Screening Cc1nn(-c2ccccc2)c(N2CCCC2)c1/C=N/NC(=O)c1ccccc1O returned PKA-R2B activ 4.2, PKA-R1A activ 8.9, Neddylation inh active, PolyA inh 10.8 and Neddyl inh conf inactive.
CC(C)(C)c1ccc(C(=O)c2cn[nH]c2-c2ccccc2O)cc1 was read as PKA-R2B activ 2.5, PKA-R1A activ -4.0, Neddylation inh inactive and PolyA inh 6.6.
CCN(CC)CCNC(=O)c1cc2c(=O)n(C)c3ccccc3c2n1C was read as PKA-R2B activ -6.7, PKA-R1A activ 5.7, Neddylation inh active and PolyA inh -2.2.
For CCc1ccc(-c2ccc3nnc(SCC(=O)NCC4CCCO4)n3n2)cc1 (stereo not given) the results were PKA-R2B activ 14.1, PKA-R1A activ 1.2, Neddylation inh active and PolyA inh 9.0.
`COc1ccc(/C(C)=N\Nc2nc(-c3ccccc3)cc(=O)[nH]2)cc1` gave PKA-R2B activ -6.4, PKA-R1A activ 7.3, Neddylation inh active, PolyA inh -5.7 and Neddyl inh conf inactive.
Screening COc1ccc(-c2cc(C(=O)Nc3ccc(OC)c(OC)c3)no2)cc1 returned PKA-R2B activ 6.9, PKA-R1A activ -6.9, Neddylation inh active, PolyA inh 18.9 and Neddyl inh conf inactive.
Screening COc1c2c(cc3oc(CO[C@@H]4O[C@H](CO)[C@@H](O)[C@H](O)[C@H]4O)cc(=O)c13)O[C@H](C(C)(C)O)C2 returned PKA-R2B activ -4.1, PKA-R1A activ -7.2, Neddylation inh active and Neddyl inh conf inactive.
CCOc1ccc(NC(=O)CSc2nc3ccsc3c(=O)n2CCC(=O)O)cc1 was read as PKA-R2B activ -4.3, PKA-R1A activ 0.3, Neddylation inh inactive and PolyA inh -4.3.
CCCc1ccc2oc(C(=O)N3CCN(c4cnccn4)CC3)c(C)c2c1 was read as PKA-R2B activ -5.4, PKA-R1A activ -8.1, Neddylation inh active, PolyA inh -5.5 and Neddyl inh conf inactive.
`Nc1ncnc2c1CN(Cc1ccccc1)CC2` gave PKA-R2B activ -0.2, PKA-R1A activ -6.9 and Neddylation inh inactive.
